# Sampled rows, rich in hits. Any-hit rate of the full collection: about 2.4%.
# PREPL inh = inhibitors of human prolyl oligopeptidase-like enzyme PREPL | hit rate 0.68% among 320,000 | inhibition, % at 5.96 µM | Q4J6C6 | recombinant PREPL, fluorescence polarization activity-based probe; in the data active = inhibition above about 43%
# Rpn11 block = Rpn11 (human) deubiquitinase inhibition. AID 588493. hit rate 0.59% among 360,000. human 26S proteasome, Ub4-pepOG fluorescence polarization; 20S core pre-blocked with epoxomicin. inhibition, % at 20 µM;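 active = inhibition at 20 µM, scaled to each plate's controls, above about 33%, limit read from the data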
# PP1 counter = blocks human PP1-alpha phosphatase, a PP5 counter-screen. inhibition, % at 6.7 µM. purified PP1alpha, OMFP fluorescence. P62136. hit rate 0.9% among 320,000;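 active = inhibition above the mean inhibition of all tested compounds plus 3 SD, computed separately for each screening campaign, cut at about 15% in these data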
# Target sequence (P62136 whole entry, looked up): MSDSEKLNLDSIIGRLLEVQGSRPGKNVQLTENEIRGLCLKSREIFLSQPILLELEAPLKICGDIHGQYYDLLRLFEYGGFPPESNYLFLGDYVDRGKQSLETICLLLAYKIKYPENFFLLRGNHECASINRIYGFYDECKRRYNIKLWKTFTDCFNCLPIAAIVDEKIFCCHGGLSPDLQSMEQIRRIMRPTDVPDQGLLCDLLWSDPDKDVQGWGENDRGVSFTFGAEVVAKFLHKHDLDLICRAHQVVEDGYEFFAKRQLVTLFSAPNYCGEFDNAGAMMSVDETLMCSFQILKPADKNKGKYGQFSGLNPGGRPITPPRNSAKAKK
# PP5 primary = blocks human protein phosphatase 5 activity; purified PP5c, OMFP substrate fluorescence; inhibition, % at 6.7 µM; hit rate 0.18% among 320,000; AID 1987;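 active = inhibition above the campaign's mean inhibition across all tested compounds plus 3 SD, cut at about 9.5% in these data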
# NadD inh = inhibitors of Staphylococcus aureus NadD. hit rate 0.78% among 360,000. purified NadD enzyme, colorimetric absorbance read-out. inhibition, % at 20 µM. AID 602399; in the data active = inhibition above about 26%
# PP1 confirm = human PP1 phosphatase inhibition, confirmation; shares compounds with PP1 counter; purified PP1alpha, OMFP substrate fluorescence; inhibition, % at 6.7 µM; hit rate 52% among 1,900; AID 2358;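 active = mean PP1 inhibition above a set limit taken from the earlier primary screen, cut at about 15% in these data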
# PP5 inh counter = counter-screen for PP1 inhibitors: human PP5 phosphatase inhibition | inhibition, % at 6.7 µM | shares compounds with PP1 counter | purified PP5c, OMFP fluorescence | hit rate 4% among 1,900 | AID 2360;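 active = mean PP5 inhibition over triplicate wells above about 9.5% taken from the earlier PP1 screen, limit read from the data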
# A number is an active result; – = inactive; · = not tested or not shown.
SMILES,PREPL inh,Rpn11 block,PP1 counter,PP5 primary,NadD inh,PP1 confirm,PP5 inh counter
CC1CC(C)CN(CC(O)COCc2ccccc2F)C1 (centres undefined),–,–,39,–,–,–,–
CCN(CC)CCOc1ccc(Br)cc1,–,–,–,–,–,·,·
O=C1OC(=O)C2C3CCC(O3)C12 (centres undefined),–,·,74.9,66.7,·,46.2,51.0
C/C=C\C=C/C(=O)Nc1cccc(C2=NOC3(C2)C[C@@H](C(N)=O)N(C(=O)/C=C/C=C\C)C3)c1 (some centres undefined),–,51.6,30.9,–,30.8,–,–
O=C(OCC(=O)N1CCN(C(=O)c2ccco2)CC1)c1cc(-c2ccco2)nc2ccccc12,–,–,22,–,44,–,–
CCOc1ccc(C(Nc2cccnc2)c2cc(Cl)c3cccnc3c2O)cc1 (centres undefined),–,–,19.4,–,–,21.4,–
COc1ccc(C(=O)N/C(=C\c2cn(S(=O)(=O)N(C)C)c3ccccc23)C(=O)NC(C)C)cc1,–,–,–,–,–,·,·
O=C(NNCc1ccc(O)cc1)c1ccccc1Cl,–,–,–,–,–,·,·
CC(=O)c1ccccc1NC(=O)c1cc(S(=O)(=O)N2CCOCC2)ccc1N1CCCC1,–,–,–,–,–,·,·
O=C(/C=C/c1ccco1)Nc1nc(-c2ccccn2)cs1,–,–,32.5,–,–,39.8,–
CC(=O)c1ccc(NC(=O)c2ccc3nc(-c4ccco4)c(-c4ccco4)nc3c2)cc1,–,–,33.5,–,93.4,24.9,–
CC1(OC(=O)c2ccco2)C(=O)C=C2C=C(c3ccsc3)OC=C2C1=O (centres undefined),–,·,18,–,·,–,–
CC1(C)OC(=O)C2=C(C[C@@H](C3CCCCC3)O[C@H]2c2ccccc2)O1,·,·,·,·,–,·,·
O=C(Cc1cccc2ccccc12)N/N=C/c1ccc(O)c([N+](=O)[O-])c1,–,–,–,–,–,·,·
CCN(CC)C(=O)/C(=C/c1cn(S(=O)(=O)N(C)C)c2ccccc12)NC(=O)c1ccc(OC)cc1,–,–,27.1,–,–,22.5,–
Cc1ccc(C)c(NC(=O)Cn2nc(-c3ccccc3)nc2-c2ccccc2)c1,–,–,20,–,–,24,–
O=C1NC(=S)N/C1=C\c1ccccc1OCc1ccc(C(=O)O)cc1,–,–,–,–,–,·,·
c1ccc(Cn2nnc(CNc3ccccc3)c2-c2c(CNc3ccccc3)nnn2Cc2ccccc2)cc1,–,–,23,–,–,–,–
O=C(N/N=C/c1cccc([N+](=O)[O-])c1)c1cc(-c2ccc3c(c2)OCO3)n[nH]1,–,–,20.3,–,–,25.4,–
COc1cc(/C=N/NC(=O)c2cccc(NC(=O)c3ccccc3C)c2)ccc1O,–,–,–,–,–,·,·
O=C(CCCSc1ccccc1)Nc1nc(-c2ccccn2)cs1,–,–,41.1,–,–,39.4,–
CCCCC1=CC2=C(c3ccco3)C(=O)C(C)(OC(=O)c3ccc(OC)cc3)C(=O)C2=CN1CCCN(CC)CC (centres undefined),–,–,–,–,–,·,·
COc1ccc(-c2ccc3[nH]c4c(c3c2)CCN2C(=O)[C@@H]([C@H](C)O)[C@@H](N(C)C(=O)Nc3ccccc3)C[C@@H]42)cc1,·,–,·,·,–,·,·
CN1CCN(CCCN2c3ccccc3Sc3ccc(S(=O)(=O)N(C)C)cc32)CC1,–,–,–,–,–,·,·
Cc1ccc(-c2cc(C(=O)NCCCn3ccnc3)c3cc(Br)ccc3n2)o1,–,–,31.6,–,49.1,–,–
CN1CCN(C(CNS(=O)(=O)c2ccc([N+](=O)[O-])cc2)c2ccc(F)cc2)CC1 (centres undefined),–,–,–,–,–,·,·
Cc1cc(C)cc(OCC(=O)Nc2ccc(N3CCCC3)cc2)c1,–,–,19,–,57,–,–
COc1ccc(/C=C2/C(=O)N(c3nc4ccccc4s3)N=C2CSc2ccc(Cl)cc2)cc1,–,–,31.1,–,73.4,–,–

# Compound activity (PubChem BioAssay)
